From PubChem BioAssay
eIF4H inh – inhibitors of RNA binding by human eIF4H; eIF4H fluorescence polarization binding assay; hit rate 0.94% among 290,000; inhibition, % at 35 µM; AID 2012; Q15056;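 also: calls also rest on retests at 20 µM and on dose response follow-up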
PABP FP inh – blocks human PABP binding to poly(A) RNA; fluorescence polarization; calls only at 35 µM; P11940; hit rate 1% among 290,000;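 also: calls also rest on retests at 20 µM and on dose response follow-up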
PABP1 MLLE inh – blocks PAM2 peptide binding to the PABP1 MLLE domain; P11940; AID 588489; inhibition, % at 20 µM; hit rate 0.36% among 360,000; GST-MLLE / FITC-PAM2 fluorescence polarization; in the data active = inhibition above about 35%, passing the limit was not always enough
eIF4E-4G inh – inhibitors of eIF4E and eIF4G interaction in translation initiation; P63073+Q04637; TR-FRET eIF4E-eIF4GI(517-606) binding, 2 h; inhibition, % at 21.7 µM; hit rate 0.37% among 220,000; AID 782;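 active = inhibition above about 30%, limit read from the data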
Hits are given with their value; [ ] = dose if it differs, or a comment. A selection: hits, their analogues and other compounds. The true share with any hit is near 1.5%. Unless noted, no rule for the calls is given here.

For CN1C(=S)N(c2ccccc2)C(=O)/C1=C/c1ccco1 the results were eIF4H inh inactive, PABP FP inh inactive, PABP1 MLLE inh inactive and eIF4E-4G inh inactive.
Cc1sc2nc(CSc3nc4ccccc4c(=O)n3CCCN3CCOCC3)[nH]c(=O)c2c1C was read as eIF4H inh inconclusive, PABP FP inh active, PABP1 MLLE inh inactive and eIF4E-4G inh inactive.
For CC(=O)c1ccc(N2CCN(S(=O)(=O)c3ccc4c(c3)C(Cl)(Cl)C(=O)N4)CC2)cc1 the results were PABP1 MLLE inh inactive.
For CCN(CC)CCSC(=O)C(c1ccccc1)c1ccccc1 the results were PABP1 MLLE inh 46.7.
CCCCC(=O)N(C)c1c(C)nc2ccc(C(=O)N(C)Cc3ccco3)cn12 was read as PABP1 MLLE inh inactive.
`C=CCOC(=O)C1=C(C)OC(N)=C(C#N)C1c1ccoc1` (configuration not stated) gave eIF4H inh 102, PABP FP inh inactive, PABP1 MLLE inh inactive and eIF4E-4G inh inactive.
CCCCCCCn1c(NC(=O)CC)nc2ccccc21 was read as eIF4H inh 73.5, PABP FP inh active, PABP1 MLLE inh inactive and eIF4E-4G inh inactive.
`CCN(CC)c1ccc(/C=N/NC(=O)c2ccc3nc[nH]c3c2)cc1` gave eIF4H inh inactive, PABP FP inh inactive, PABP1 MLLE inh inactive and eIF4E-4G inh 87.
`Nc1ccc2c(O)cc(S(=O)(=O)O)cc2c1` gave PABP1 MLLE inh 49.
`O=C(NCSc1ccccc1)c1ccccc1` gave PABP1 MLLE inh 42.
Screening Cc1[nH]n(-c2ccccc2)c(=O)c1C(c1cccc([N+](=O)[O-])c1)c1c(C)[nH]n(-c2ccccc2)c1=O returned eIF4H inh inactive, PABP FP inh inactive, PABP1 MLLE inh inactive and eIF4E-4G inh inactive.
`O=C(COC(=O)c1ccccc1)NCC1CCCO1` (configuration not stated) gave eIF4H inh inactive, PABP FP inh inactive, PABP1 MLLE inh inactive and eIF4E-4G inh inactive.
Cc1c(NC(=S)NC(=O)c2cc3ccccc3o2)cccc1C(=O)O was read as eIF4H inh inactive, PABP FP inh inactive and PABP1 MLLE inh 39.
Screening Cc1ccc(NC(=O)C2(C)CCN2C(=O)C2CCCCC2)cc1C (configuration not stated) returned PABP1 MLLE inh inactive.
`CC(C)N(Cc1nc(-c2ccccc2)no1)C(=O)COc1ccccc1` gave eIF4H inh inactive, PABP FP inh inactive, PABP1 MLLE inh inactive and eIF4E-4G inh 62.3.
`CC(=O)Nc1ccc(NC(C)=O)s1` gave eIF4H inh inactive, PABP FP inh inactive, PABP1 MLLE inh inactive and eIF4E-4G inh inactive.
For CN(C)c1ccc(/C=N/NC(=O)c2ccc3nc[nH]c3c2)cc1 the results were eIF4H inh inactive, PABP FP inh inactive, PABP1 MLLE inh inactive and eIF4E-4G inh inactive.
`CC1(OC(=O)CCc2ccccc2)C(=O)C=C2C=C(c3ccsc3)OC=C2C1=O` (configuration not stated) gave eIF4H inh 69.9, PABP FP inh active and eIF4E-4G inh inactive.
`C[C@@H]1CN([C@H](C)CO)C(=O)CCCn2cc(nn2)CO[C@H]1CN(C)S(=O)(=O)c1ccccc1` gave PABP1 MLLE inh inactive.
For COc1cc(/C=C2\C(=O)N(c3ccc(NC(C)=O)cc3)N=C2c2ccccc2)ccc1O the results were eIF4H inh inactive, PABP FP inh inactive, PABP1 MLLE inh inactive and eIF4E-4G inh inactive.
Fc1ccc2c(c1)c1n[nH]c(=S)nc1n2CCc1ccccc1 was read as eIF4H inh inactive, PABP FP inh inactive and PABP1 MLLE inh 40.
For O=C1c2ccccc2C(=O)N1c1cccc2cccnc12 the results were eIF4H inh 64, PABP FP inh inactive, PABP1 MLLE inh inactive and eIF4E-4G inh inactive.
For COc1ccc(NC(=O)Cn2nnc(-c3ccccc3NC(=O)C3CC3)n2)cc1 the results were eIF4H inh inactive, PABP FP inh inactive, PABP1 MLLE inh inactive and eIF4E-4G inh inactive.
Cc1ccc2c(c1)sc[n+]2Cc1ccccc1 was read as eIF4H inh inactive, PABP FP inh inactive, PABP1 MLLE inh 38.0 and eIF4E-4G inh inactive.
`COc1ccc(C2Nc3cccc4cccc(c34)N2)cc1` gave eIF4H inh inactive, PABP FP inh inactive, PABP1 MLLE inh inactive and eIF4E-4G inh inactive.
CCCc1cc(=O)oc2c(CNc3ccc(OCC)cc3)c(O)ccc12 was read as eIF4H inh inactive, PABP FP inh active and PABP1 MLLE inh inactive.
`CCn1cnc2c1c(=O)n(CC(=O)NCC(F)(F)F)c(=O)n2Cc1ccccc1` gave eIF4H inh 99, PABP FP inh active, PABP1 MLLE inh inactive and eIF4E-4G inh inactive.
`Cc1cn([C@H]2C[C@H](O)[C@@H](CCC(=O)NCc3ccc(N(C)C)cc3)O2)c(=O)[nH]c1=O` gave PABP1 MLLE inh inactive.
CC1CCN(C(=O)c2[nH]cnc2C(=O)Nc2ccccc2F)CC1 was read as PABP1 MLLE inh inactive.
Screening Cc1ccc(N2NC(=O)/C(=C/c3ccc(-c4ccc(Cl)c(C(=O)O)c4)o3)C2=O)cc1 returned eIF4H inh inactive, PABP FP inh inactive, PABP1 MLLE inh inactive and eIF4E-4G inh inactive.
For Clc1ccc(C2Nc3cccc4cccc(c34)N2)cc1Cl the results were eIF4H inh 55, PABP FP inh active and PABP1 MLLE inh inactive.
CC1CCC(C(C)C)C(OCC(O)CN2CCCC(C)C2)C1 (configuration not stated) was read as eIF4H inh inactive, PABP FP inh inactive, PABP1 MLLE inh inactive and eIF4E-4G inh inactive.
For CC(=O)N(C)C1=C(N2CCOCC2)C(=O)c2ccccc2C1=O the results were eIF4H inh inactive, PABP FP inh inactive, PABP1 MLLE inh inactive and eIF4E-4G inh inactive.
S=C(NC1CCCCC1)N1CCn2cccc2C1c1cccnc1 (configuration not stated) was read as eIF4H inh inactive, PABP FP inh inactive, PABP1 MLLE inh inactive and eIF4E-4G inh inactive.
Screening COC(=O)CNC(c1ccccc1Cl)c1cc(Br)ccc1NS(=O)(=O)c1ccc(C)cc1 (configuration not stated) returned eIF4H inh active, PABP FP inh inactive, PABP1 MLLE inh inactive and eIF4E-4G inh inactive.
`OC[C@@H]1CN(Cc2ccc(F)cc2)C[C@H](n2cnc3c(N4CCN(c5ccccc5)CC4)ncnc32)O1` gave PABP1 MLLE inh inactive.
`CC(C)c1ccc(NS(=O)(=O)c2ccc(-n3cccn3)cc2)cc1` gave eIF4H inh 87.5, PABP FP inh active and PABP1 MLLE inh inactive.
For CNc1cncc(-c2ccc(O)cc2C)n1 the results were PABP1 MLLE inh inactive.
For CN1/C(=C\C(=O)c2cccc([N+](=O)[O-])c2)Sc2ccccc21 the results were eIF4H inh inactive, PABP FP inh inactive and PABP1 MLLE inh 39.
Screening O=[N+]([O-])c1ccc(N/N=C/c2ccc(O)c(O)c2O)c(S(=O)(=O)N2CCOCC2)c1 returned eIF4H inh inactive, PABP FP inh active, PABP1 MLLE inh inactive and eIF4E-4G inh inactive.
`COc1cc(F)ccc1-c1csc(C(C)(O)c2ccc(F)c(F)c2)n1` (configuration not stated) gave PABP1 MLLE inh inactive.
